Source: PubChem BioAssay (NCI)
About 79,000 compounds went through this panel and 15% of them were active in at least one assay; those are over-represented in the sample as a whole. Calls of active or inactive are those of the source. No stated cut-off is given here; in the data, active means growth inhibition above about 70%; inactive means the rest.

What was measured:
[1] = NCI Yeast Anticancer Drug Screen. Data for the rad52 strain (AID 147);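 further: 0% = growth of vehicle-treated control cultures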; settings: S. cerevisiae rad52 mutant growth inhibition, active compounds read high
Summary of the method: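 Inhibition of yeast growth, referenced to vehicle controls, was the measured output for a strain with defective DNA damage repair.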

[2] = NCI Yeast Anticancer Drug Screen. Data for the wt1 strain (AID 149);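 further: 0% = growth of vehicle-treated wt1 cultures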; settings: S. cerevisiae wt1 strain (SPY 50644) growth inhibition, active compounds read high
Summary of the method: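 Using yeast strain wt1, compound-induced growth inhibition was determined against vehicle-treated cultures.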

[3] = NCI Yeast Anticancer Drug Screen. Data for the rad50EPP+ strain (AID 151);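 further: 0% = growth of vehicle-treated control cultures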; settings: S. cerevisiae rad50 mutant strain, active compounds read high
Summary of the method: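 Genetically defined yeast (rad50EPP+, DNA damage repair alteration) is grown with compound, and inhibition of growth is expressed relative to vehicle-treated controls.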

[4] = NCI Yeast Anticancer Drug Screen. Data for the mgt1 strain (AID 153); settings: S. cerevisiae mgt1 mutant growth inhibition, active compounds read high
Summary of the method: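 In the mgt1 strain, test compounds were added and growth inhibition was determined relative to vehicle-treated controls.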

[5] = NCI Yeast Anticancer Drug Screen. Data for the rad50 strain (AID 155);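 further: 0% = growth of vehicle-only cultures of the same strain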; settings: S. cerevisiae rad50 strain growth inhibition, active compounds read high
Summary of the method: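 Relative growth inhibition (compound vs vehicle) was measured in yeast with a defined repair-gene alteration.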

[6] = NCI Yeast Anticancer Drug Screen. Data for the mec2-1 strain (AID 157); settings: S. cerevisiae mec2-1 strain, active compounds read high
Summary of the method: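 Each compound was tested on mec2-1 yeast, a strain altered in DNA damage repair or cell cycle control. Growth inhibition is reported relative to vehicle.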

[7] = NCI Yeast Anticancer Drug Screen. Data for the rad14 strain (AID 159);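 further: 0% = growth of vehicle-treated control cultures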; settings: S. cerevisiae rad14 strain growth inhibition, active compounds read high
Summary of the method: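 Screen for anticancer potential: a yeast strain altered in DNA damage repair is grown with compound, and reduced growth is quantified against vehicle controls.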

[8] = NCI Yeast Anticancer Drug Screen. Data for the sgs1 mgt1 strain (AID 161);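 further: 0% = growth of cultures given vehicle only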; settings: S. cerevisiae sgs1 mgt1 strain, active compounds read high
Summary of the method: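 Read-out: growth inhibition vs vehicle controls. Cells: mutant yeast strain deficient in DNA damage repair.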

[9] = NCI Yeast Anticancer Drug Screen. Data for the CLN2oe strain (AID 163);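 further: 0% = growth of vehicle-only control cultures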; settings: S. cerevisiae CLN2oe strain, active compounds read high
Summary of the method: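 First, the altered yeast strain was treated with each compound; second, its growth was measured; finally, inhibition was derived by comparison with vehicle controls.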

[10] = NCI Yeast Anticancer Drug Screen. Data for the cln2 rad14 strain (AID 165);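 further: 0% = growth equal to vehicle treated cultures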; settings: S. cerevisiae cln2 rad14 strain, active compounds read high
Summary of the method: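 Test compounds were added to cln2 rad14 yeast cultures; inhibition of growth was then determined by comparison with vehicle treatment.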

[11] = NCI Yeast Anticancer Drug Screen. Data for the bub3 strain (AID 167); settings: S. cerevisiae bub3 mutant strain, active compounds read high
Summary of the method: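 Screening used yeast with an engineered genetic alteration affecting cell cycle control. Compound-exposed cultures were compared with vehicle cultures, and reduced growth was taken as inhibition.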

[12] = NCI Yeast Anticancer Drug Screen. Data for the wt2 strain (AID 169);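 further: 0% = growth of vehicle-treated yeast cultures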; settings: S. cerevisiae wt2 strain growth inhibition, active compounds read high
Summary of the method: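 The panel's yeast strains carry defined changes in DNA repair or cell cycle genes. Each strain is grown with compound, and growth loss is scored relative to vehicle.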

[13] = NCI Yeast Anticancer Drug Screen. Data for the mlh1 strain (AID 171);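 further: 0% = growth of vehicle-treated control cultures of the same strain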; settings: S. cerevisiae mlh1 strain growth inhibition, active compounds read high
Summary of the method: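 Inhibition values reflect reduced yeast growth in the presence of compound, referenced to vehicle controls, using a strain chosen for its alteration in DNA repair or cell cycle control.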

[14] = NCI Yeast Anticancer Drug Screen. Data for the sgs1 strain (AID 173);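 further: 0% = growth of vehicle-only control cultures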; settings: S. cerevisiae sgs1 mutant, active compounds read high
Summary of the method: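 Vehicle-treated cultures served as reference for growth inhibition of a yeast strain altered in DNA damage repair or cell cycle control after compound exposure.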

[15] = NCI Yeast Anticancer Drug Screen. Data for the mlh1 rad18 strain (AID 175); settings: S. cerevisiae mlh1 rad18 strain growth inhibition, active compounds read high
Summary of the method: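 Inhibition values reflect reduced growth of mutant yeast versus vehicle-treated controls following compound exposure; the mutations affect DNA damage repair.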

[16] = NCI Yeast Anticancer Drug Screen. Data for the rad18 strain (AID 177); settings: S. cerevisiae rad18 mutant growth inhibition, active compounds read high
Summary of the method: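 Steps: expose repair-mutant yeast to compound; measure growth; express as inhibition relative to vehicle control.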

[17] = at 5.0 µM (retest, dose inferred, filed as 0.5)
[18] = at 50.0 µM (retest, dose inferred, filed as 5.0)

Measured: growth inhibition

CC1(C2CC2)C(C#N)(C#N)C1(C#N)C#N
inactive: [1]; at 1.2 µM 2% | [1]; at 3.7 µM 10% | [1]; at 11.0 µM 22% | [1]; at 33.0 µM 45% | [2]; at 1.2 µM -2% | [2]; at 3.7 µM -2% | [2]; at 11.0 µM 5% | [2]; at 33.0 µM 19% | [2]; at 100.0 µM 48% | [3]; at 1.2 µM -1% | [3]; at 3.7 µM 2% | [3]; at 11.0 µM 1% | [3]; at 33.0 µM 9% | [3]; at 100.0 µM 9% | [4]; at 1.2 µM -1% | [4]; at 3.7 µM -2% | [4]; at 11.0 µM 1% | [4]; at 33.0 µM 16% | [4]; at 100.0 µM 63% | [5]; at 1.2 µM -1% | [5]; at 3.7 µM 3% | [5]; [17] -106% | [5]; at 11.0 µM 25% | [5]; at 33.0 µM 66% | [5]; at 50.0 µM 38.1% | [6]; at 1.2 µM 4% | [6]; at 3.7 µM 2% | [6]; [17] -39% | [6]; at 11.0 µM 33% | [6]; at 33.0 µM 36% | [6]; [18] 57% | [6]; at 50.0 µM 41.9% | [7]; at 1.2 µM 4% | [7]; at 3.7 µM 7% | [7]; at 11.0 µM 16% | [7]; at 33.0 µM 29% | [7]; at 100.0 µM 66% | [8]; [17] -48% | [8]; at 50.0 µM 51% | [9]; at 1.2 µM -2% | [9]; at 3.7 µM 8% | [9]; at 11.0 µM 16% | [9]; at 33.0 µM 21% | [9]; at 100.0 µM 53% | [10]; [17] -50% | [10]; [18] 7% | [10]; at 50.0 µM 16.3% | [11]; at 1.2 µM -7% | [11]; at 3.7 µM -2% | [11]; [17] -57% | [11]; at 11.0 µM 19% | [11]; at 33.0 µM 49% | [11]; at 50.0 µM 39.8% | [12]; at 1.2 µM -1% | [12]; at 3.7 µM -2% | [12]; at 11.0 µM -1% | [12]; at 33.0 µM 15% | [12]; at 100.0 µM 69% | [13]; at 1.2 µM 4% | [13]; at 3.7 µM -9% | [13]; at 11.0 µM 9% | [13]; at 33.0 µM 31% | [14]; at 1.2 µM -1% | [14]; at 3.7 µM 6% | [14]; at 11.0 µM 23% | [14]; at 33.0 µM 60% | [15]; [17] -96%
active: [1]; at 100.0 µM 78% | [5]; [18] 91% | [5]; at 100.0 µM 91% | [6]; at 100.0 µM 84% | [8]; [18] 70% | [11]; [18] 81% | [11]; at 100.0 µM 84% | [13]; at 100.0 µM 84% | [14]; at 100.0 µM 94% | [15]; [18] 89% | [15]; at 50.0 µM 70.9%

CCOC(=O)C(Cc1c2ccccc2cc2ccccc12)(NC(C)=O)C(=O)OCC
inactive: [1]; at 1.2 µM -2% | [1]; at 3.7 µM -2% | [1]; at 11.0 µM -4% | [1]; at 33.0 µM -6% | [1]; at 100.0 µM 0% | [2]; at 1.2 µM -1% | [2]; at 3.7 µM 0% | [2]; at 11.0 µM -2% | [2]; at 33.0 µM -3% | [2]; at 100.0 µM -2% | [3]; at 1.2 µM 0% | [3]; at 3.7 µM 0% | [3]; at 11.0 µM 6% | [3]; at 33.0 µM 12% | [3]; at 100.0 µM 10% | [4]; at 1.2 µM -3% | [4]; at 3.7 µM -2% | [4]; at 11.0 µM -3% | [4]; at 33.0 µM -18% | [4]; at 100.0 µM -4% | [5]; at 1.2 µM -6% | [5]; at 3.7 µM -16% | [5]; [17] -8% | [5]; at 11.0 µM -22% | [5]; at 33.0 µM -4% | [5]; [18] 11% | [5]; at 100.0 µM -2% | [6]; at 1.2 µM 0% | [6]; at 3.7 µM 0% | [6]; [17] -6% | [6]; at 11.0 µM -1% | [6]; at 33.0 µM 1% | [6]; [18] 27% | [6]; at 100.0 µM -1% | [7]; at 1.2 µM -3% | [7]; at 3.7 µM -5% | [7]; at 11.0 µM -3% | [7]; at 33.0 µM -5% | [7]; at 100.0 µM -1% | [8]; [17] -7% | [8]; [18] 19% | [9]; at 1.2 µM -3% | [9]; at 3.7 µM -2% | [9]; at 11.0 µM -6% | [9]; at 33.0 µM 0% | [9]; at 100.0 µM -2% | [10]; [17] 5% | [10]; [18] 41% | [10]; at 50.0 µM 61.3% | [11]; at 1.2 µM -2% | [11]; at 3.7 µM 1% | [11]; [17] 8% | [11]; at 11.0 µM -1% | [11]; at 33.0 µM 0% | [11]; [18] 67% | [11]; at 100.0 µM 2% | [12]; at 1.2 µM -2% | [12]; at 3.7 µM -3% | [12]; at 11.0 µM -4% | [12]; at 33.0 µM -2% | [12]; at 100.0 µM -2% | [13]; at 1.2 µM 0% | [13]; at 3.7 µM 0% | [13]; at 11.0 µM -3% | [13]; at 33.0 µM -2% | [13]; at 100.0 µM 0% | [14]; at 1.2 µM -1% | [14]; at 3.7 µM 1% | [14]; at 11.0 µM -1% | [14]; at 33.0 µM 5% | [14]; at 100.0 µM 9% | [15]; [17] -11% | [15]; [18] 35% | [16]; at 1.2 µM -5% | [16]; at 3.7 µM -1% | [16]; at 11.0 µM -1% | [16]; at 33.0 µM 0% | [16]; at 100.0 µM 3%
active: [5]; at 50.0 µM 90.2% | [6]; at 50.0 µM 75.5% | [8]; at 50.0 µM 86% | [11]; at 50.0 µM 88.8% | [15]; at 50.0 µM 86.9%
